Test results reported in PubChem BioAssay.
Calls of active or inactive are those of the source.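 Rule for the calls: active = normalized viability below 100% at a tested concentration; inactive = the rest.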

Assay: drug combination growth inhibition, ovarian cancer – cell-based, oncology-focused library, rucaparib conditional, profiling panel (AID 1508598)
Details: patient-derived ovarian cancer cells, CellTiter-Glo viability, 144 h, stronger effect = lower value
[1] = at 5 µM, OCI-P5x cells, with rucaparib 20 µM, 100% = cells with rucaparib alone
[2] = at 5 µM, OCI-P5x cells, without rucaparib
[3] = at 0.000305 µM, OCI-C5x cells, with rucaparib 10 µM, 100% = cells with rucaparib alone
[4] = at 0.000305 µM, OCI-C5x cells, without rucaparib
[5] = at 0.000305 µM, OCI-P5x cells, with rucaparib 20 µM, 100% = cells with rucaparib alone
[6] = at 0.000305 µM, OCI-P5x cells, without rucaparib
[7] = at 0.00122 µM, OCI-C5x cells, with rucaparib 10 µM, 100% = cells with rucaparib alone
[8] = at 0.00122 µM, OCI-C5x cells, without rucaparib
[9] = at 0.00122 µM, OCI-P5x cells, with rucaparib 20 µM, 100% = cells with rucaparib alone
[10] = at 0.00122 µM, OCI-P5x cells, without rucaparib
[11] = at 0.00488 µM, OCI-C5x cells, with rucaparib 10 µM, 100% = cells with rucaparib alone
[12] = at 0.00488 µM, OCI-C5x cells, without rucaparib
[13] = at 0.00488 µM, OCI-P5x cells, with rucaparib 20 µM, 100% = cells with rucaparib alone
[14] = at 0.00488 µM, OCI-P5x cells, without rucaparib
[15] = at 0.0195 µM, OCI-C5x cells, with rucaparib 10 µM, 100% = cells with rucaparib alone
[16] = at 0.0195 µM, OCI-C5x cells, without rucaparib
[17] = at 0.0195 µM, OCI-P5x cells, with rucaparib 20 µM, 100% = cells with rucaparib alone
[18] = at 0.0195 µM, OCI-P5x cells, without rucaparib
[19] = at 0.0781 µM, OCI-C5x cells, with rucaparib 10 µM, 100% = cells with rucaparib alone
[20] = at 0.0781 µM, OCI-C5x cells, without rucaparib
[21] = at 0.0781 µM, OCI-P5x cells, with rucaparib 20 µM, 100% = cells with rucaparib alone
[22] = at 0.0781 µM, OCI-P5x cells, without rucaparib
[23] = at 0.313 µM, OCI-C5x cells, with rucaparib 10 µM, 100% = cells with rucaparib alone
[24] = at 0.313 µM, OCI-C5x cells, without rucaparib
[25] = at 0.313 µM, OCI-P5x cells, with rucaparib 20 µM, 100% = cells with rucaparib alone
[26] = at 0.313 µM, OCI-P5x cells, without rucaparib
[27] = at 1.25 µM, OCI-C5x cells, with rucaparib 10 µM, 100% = cells with rucaparib alone
[28] = at 1.25 µM, OCI-C5x cells, without rucaparib
[29] = at 1.25 µM, OCI-P5x cells, with rucaparib 20 µM, 100% = cells with rucaparib alone
[30] = at 1.25 µM, OCI-P5x cells, without rucaparib
[31] = at 5 µM, OCI-C5x cells, with rucaparib 10 µM, 100% = cells with rucaparib alone
[32] = at 5 µM, OCI-C5x cells, without rucaparib

Measured: viability

Nc1ncn([C@@H]2O[C@H](CO)[C@@H](O)[C@@H]2O)c(=O)n1
active: [1] 97.7% | [2] 99.1%

O=C1[C@H](CC[C@H](O)c2ccc(F)cc2)[C@H](c2ccc(O)cc2)N1c1ccc(F)cc1
active: [21] 98% | [25] 94.9% | [29] 96.5% | [30] 96.4% | [1] 84.2% | [2] 94.6%
inactive: [3] 109% | [4] 121% | [5] 106% | [6] 117% | [7] 107% | [8] 117% | [9] 107% | [10] 114% | [11] 111% | [12] 114% | [13] 101% | [14] 112% | [15] 109% | [16] 118% | [17] 104% | [18] 106% | [19] 107% | [20] 108% | [22] 102% | [23] 111% | [24] 111% | [26] 104% | [27] 126% | [28] 111% | [31] 128% | [32] 103%

CC#C[C@@]1(O)CC[C@H]2[C@@H]3CCC4=CC(=O)CCC4=C3[C@H](c3ccc(N(C)C)cc3)C[C@@]21C
active: [5] 88.4% | [6] 89.8% | [9] 88.8% | [10] 94.8% | [13] 93.3% | [14] 95% | [17] 86.7% | [18] 87.4% | [21] 84.5% | [22] 86.4% | [25] 83.6% | [26] 89.9% | [29] 87.2% | [30] 91% | [1] 72.1% | [2] 89.7%
inactive: [3] 124% | [4] 104% | [7] 112% | [8] 114% | [11] 122% | [12] 108% | [15] 118% | [16] 110% | [19] 122% | [20] 111% | [23] 113% | [24] 118% | [27] 121% | [28] 118% | [31] 162% | [32] 140%

C[C@H]1C[C@H]2[C@@H]3CCC4=CC(=O)C=C[C@]4(C)[C@@H]3C(=O)C[C@]2(C)[C@]1(O)C(=O)CO
inactive: [3] 114% | [4] 123% | [6] 119% | [7] 118% | [8] 124% | [9] 105% | [10] 116% | [11] 110% | [12] 119% | [14] 119% | [15] 113% | [16] 122% | [17] 103% | [18] 122% | [19] 109% | [20] 122% | [21] 102% | [22] 125% | [23] 111% | [24] 125% | [25] 100% | [26] 126% | [27] 125% | [28] 129% | [29] 108% | [30] 130% | [31] 119% | [32] 148% | [1] 112% | [2] 125%
active: [5] 96.8% | [13] 96.6%

CC[C@]1(O)C[C@@H]2CN(CCc3c([nH]c4ccccc34)[C@@](C(=O)OC)(c3cc4c(cc3OC)N(C=O)[C@H]3[C@@](O)(C(=O)OC)[C@H](OC(C)=O)[C@]5(CC)C=CCN6CC[C@@]43[C@@H]65)C2)C1
active: [5] 91.7% | [6] 90.9% | [9] 73.6% | [10] 31.5% | [11] 66.7% | [12] 41.5% | [13] 51% | [14] 17.7% | [15] 44.5% | [16] 29% | [17] 57.9% | [18] 14.5% | [19] 36.6% | [20] 24% | [21] 49.3% | [22] 12.1% | [23] 34% | [24] 23.4% | [25] 49.8% | [26] 10.9% | [27] 33.5% | [28] 23.5% | [29] 44.2% | [30] 12.2% | [31] 34.1% | [32] 22.9% | [1] 43% | [2] 11.8%
inactive: [3] 113% | [4] 110% | [7] 106% | [8] 106%

C=CCNC1=C2C[C@@H](C)C[C@H](OC)[C@H](O)[C@@H](C)/C=C(\C)[C@H](OC(N)=O)[C@@H](OC)/C=C\C=C(\C)C(=O)NC(=CC1=O)C2=O
active: [21] 41.9% | [22] 35.9% | [24] 56.1% | [25] 12.5% | [26] 8.71% | [27] 28.6% | [28] 27.2% | [29] 5.52% | [30] 5.3% | [31] 8.53% | [32] 8.44% | [1] 2.79% | [2] 1.94%
inactive: [3] 110% | [4] 101% | [5] 119% | [6] 124% | [7] 113% | [8] 108% | [9] 126% | [10] 121% | [11] 110% | [12] 117% | [13] 122% | [14] 126% | [15] 120% | [16] 116% | [17] 119% | [18] 115% | [19] 133% | [20] 112% | [23] 104%

CC(=O)O[C@@]1(C(C)=O)CC[C@H]2[C@@H]3C[C@H](C)C4=CC(=O)CC[C@]4(C)[C@@H]3CC[C@@]21C
active: [5] 94.9% | [21] 94% | [1] 92.5%
inactive: [3] 108% | [4] 122% | [6] 101% | [7] 113% | [8] 120% | [9] 101% | [10] 103% | [11] 122% | [12] 119% | [13] 103% | [14] 107% | [15] 114% | [16] 118% | [17] 104% | [18] 113% | [19] 106% | [20] 114% | [22] 111% | [23] 122% | [24] 118% | [25] 102% | [26] 110% | [27] 107% | [28] 120% | [29] 106% | [30] 111% | [31] 105% | [32] 121% | [2] 105%

CC[C@]1(O)C[C@@H]2CN(CCc3c([nH]c4ccccc34)[C@@](C(=O)OC)(c3cc4c(cc3OC)N(C=O)[C@@H]3C45CCN4CC=C[C@](CC)([C@H]45)[C@H](OC(C)=O)[C@]3(O)C(=O)OC)C2)C1 (some centres not stated)
active: [4] 99.3% | [5] 88.8% | [6] 86.4% | [8] 98.8% | [10] 90.1% | [14] 86.3% | [15] 88.9% | [16] 66.1% | [17] 70.6% | [18] 25.9% | [19] 45.1% | [20] 37.2% | [21] 51% | [22] 17.4% | [23] 42.3% | [24] 27.2% | [25] 56.1% | [26] 16.7% | [27] 34.8% | [28] 21.4% | [29] 51% | [30] 12.7% | [31] 41.7% | [32] 24.9% | [1] 50.9% | [2] 13.1%
inactive: [3] 113% | [7] 120% | [9] 102% | [11] 101% | [12] 103% | [13] 105%

CC(=O)O[C@]12CO[C@@H]1C[C@H](O)[C@]1(C)C(=O)[C@H](O)C3=C(C)[C@H](OC(=O)[C@H](O)[C@@H](NC(=O)OC(C)(C)C)c4ccccc4)C[C@](O)([C@H](OC(=O)c4ccccc4)C21)C3(C)C (some centres not stated)
active: [7] 86.4% | [8] 76% | [9] 93% | [10] 33.3% | [11] 37.6% | [12] 32.6% | [13] 70.1% | [14] 19.5% | [15] 41.9% | [16] 35.3% | [17] 56.6% | [18] 16.8% | [19] 38.2% | [20] 33.7% | [21] 61.2% | [22] 19.8% | [23] 41.5% | [24] 37.8% | [25] 55.6% | [26] 18.6% | [27] 47.4% | [28] 41.3% | [29] 55.9% | [30] 20.7% | [31] 37.7% | [32] 56.7% | [1] 34.2% | [2] 16.1%
inactive: [3] 118% | [4] 115% | [5] 120% | [6] 106%

Nc1nc(F)nc2c1ncn2[C@H]1O[C@H](CO)[C@@H](O)[C@@H]1O
inactive: [3] 101% | [4] 120% | [5] 104% | [6] 108% | [7] 106% | [8] 117% | [9] 103% | [10] 107% | [11] 112% | [12] 120% | [13] 102% | [14] 112% | [15] 109% | [16] 116% | [18] 113% | [19] 106% | [20] 111% | [21] 110% | [22] 113% | [24] 112% | [26] 112% | [29] 110% | [30] 107% | [1] 106%
active: [17] 97.4% | [23] 89.3% | [25] 99% | [27] 80.7% | [28] 82.4% | [31] 79.6% | [32] 11.9% | [2] 38.5%

COc1cccc2c1C(=O)c1c(O)c3c(c(O)c1C2=O)C[C@@](O)(C(=O)CO)C[C@H]3O[C@H]1C[C@H](N)[C@H](O)[C@H](C)O1
inactive: [3] 127% | [4] 120% | [5] 109% | [6] 109% | [7] 111% | [8] 111% | [9] 110% | [10] 106% | [11] 118% | [12] 117% | [13] 104% | [14] 108% | [15] 130% | [16] 110% | [17] 103% | [18] 106% | [19] 115% | [20] 103% | [23] 164% | [24] 125%
active: [21] 97.4% | [22] 82% | [25] 58.8% | [26] 32.7% | [27] 50% | [28] 16.5% | [29] 10.3% | [30] 13.8% | [31] 4.6% | [32] 1.33% | [1] 5.65% | [2] 8.22%
